{
  "source": "PubChem BioAssay (EPA / NIEHS)",
  "note": "Inconclusive results are not listed. Active and inactive are the calls of the source. Rule for the calls: active = hit-call score of the fitted dose curve at least 0.9, where 1 is the maximum; inconclusive = response in the unintended direction; inactive = score below 0.9.",
  "data": [
    {"read-out": "organic anion transporter (SLCO1B1), SLCO1B1 (gene 10599)", "assay": "CLD_SLCO1B1_24hr: CellzDirect (CLD) Gene Expression Assay for organic anion transporter (SLCO1B1) at 24 hours (AID 2283690)", "procedure": "CLD_24hr is a cell-based, multiplexed-readout assay that uses hepatocyte, a human liver primary cell, with measurements taken at 24 hours after chemical dosing in a 96-well plate.CLD_SLCO1B1_24hr is one of 16 assay component(s) measured or calculated from the CLD_24hr assay. It is designed to make measurements of mRNA induction, a form of inducible reporter, as detected with chemiluminescence signals by Quantitative Nuclease Protection Assay (qNPA) technology.Data from the assay component CLD_SLCO1B1_24hr was analyzed at the endpoint, CLD_SLCO1B1_24hr, in the positive analysis fitting direction relative to DMSO as the negative control and baseline of activity. Using a type of inducible reporter, gain-of-signal activity can be used to understand changes in the reporter gene as they relate to the gene SLCO1B1. Furthermore, this assay endpoint can be referred to as a primary readout. To generalize the intended target to other relatable targets, this assay endpoint is annotated to the transporter intended target family, where subfamily is organic anion transporter.\nHuman hepatocyte cultures were treated daily for two consecutive days with fresh dosing solutions containing appropriate concentrations of the 320 ToxCast chemicals (chemical identities were blinded to CellzDirect and other ToxCast collaborators), vehicle control (0.2% DMSO), and positive control inducers as summarized in Table 1. Due to the large number of treatment groups and chemicals examined, the ToxCast chemicals were divided into two groups (spanning two independent cultures of hepatocytes from separate donor preparations (Hu778: ToxCast plates 1 and 2; Hu776: ToxCast plates 3 and 4). Each preparation of human hepatocyte cultures was treated with respective vehicle control, medium only control, set of six positive controls/reference chemicals for the five hepatic receptor pathways, and a subset of eight of the ToxCast chemicals (indoxacarb, pyrithiobac-sodium, norflurazon, cyhalofop-butyl, methomyl, thiram, acetochlor, and propiconazole). These replicate data, coupled with internal replicates designed within the blinded ToxCast chemical library, provided additional data to evaluate interindividual differences between hepatocyte preparations and their potential impact on chemical profiles.Cell morphology and integrity were evaluated using phase-contrast microscopy as an indicator of hepatocyte cell health (Tyson & Green, 1987). Cultures for each treatment group (i.e., media, vehicle [0.2% DMSO], positive control inducers [multiple concentrations], and the ToxCast chemicals [multiple concentrations]) were observed and cell morphology was assessed relative to vehicle control cultures at each harvest time point (0, 6, 24, or 48 h). […] Images were evaluated at the conclusion of the study to assess changes in cell integrity and account for the effects of chemical exposure on uncharacteristic changes in concentration-dependent gene expression profiles. The results from these determinations of apparent cytotoxicity were annotated (yes/no) alongside the corresponding qNPA data for reference.At the conclusion of each treatment period, hepatocyte cultures (96-well) were washed with 1 volume of HBSS, lysed by addition of 25 ul ArrayPlate lysis buffer (HTG, Tucson, AZ), and 70 ul/well of Denaturation Oil, denatured by incubation at 95C for 10 min, and frozen at approximately -70C until analysis by nuclease protection assay (qNPA) (Roberts et al., 2007). For qNPA analysis, cell lysates were thawed at 50C for approximately 30 min, qNPA probes were added, and samples were incubated at 95C for 10 min to begin the detection process by denaturing the target RNA, dissociating the duplexes and secondary structure hybridization. At the conclusion of the hybridization period, S1 nuclease reagent was added to each sample to digest all nonprotected nucleotides at 50C for 60-90 min. […]", "values": [
      {"molecule": "CCC(C)OC(=O)N1CCCCC1CCO", "note": "(stereo not drawn)", "outcome": "inactive"},
      {"molecule": "CCCCC(CC)COC(=O)c1ccccc1C(=O)O", "note": "(stereo not drawn)", "outcome": "inactive"},
      {"molecule": "CCOC(=O)[C@H](C)Oc1ccc(Oc2nc3ccc(Cl)cc3o2)cc1", "outcome": "inactive"},
      {"molecule": "CCCN(CCC)C(=O)SCC", "outcome": "inactive"},
      {"molecule": "CCOC(=O)C(C)Oc1ccc(Oc2nc3ccc(Cl)cc3o2)cc1", "note": "(stereo not drawn)", "outcome": "inactive"},
      {"molecule": "CCC(O)=C1C(=O)CC(C(=O)O)CC1=O", "note": "(stereo not drawn)", "outcome": "inactive"},
      {"molecule": "CC1(C)C(C=C(Cl)Cl)C1C(=O)OCc1cccc(Oc2ccccc2)c1", "note": "(stereo not drawn)", "outcome": "inactive"},
      {"molecule": "COC(=O)c1cccc(C)c1S(=O)(=O)NC(=O)Nc1nc(OCC(F)(F)F)nc(N(C)C)n1", "outcome": "inactive"},
      {"molecule": "COCCO", "outcome": "inactive"},
      {"molecule": "O=C(Nc1ccc([N+](=O)[O-])cc1Cl)c1cc(Cl)ccc1O", "outcome": "inactive"},
      {"molecule": "CCCCCCC(C)OC(=O)COc1nc(F)c(Cl)c(N)c1Cl", "note": "(stereo not drawn)", "outcome": "inactive"},
      {"molecule": "CCNc1nc(N)nc(Cl)n1", "outcome": "inactive"},
      {"molecule": "COC(=O)c1ccc(I)cc1S(=O)(=O)NC(=O)Nc1nc(C)nc(OC)n1", "outcome": "inactive"},
      {"molecule": "c1ccc(Nc2ccccc2)cc1", "outcome": "inactive"},
      {"molecule": "CCCCOC(=O)[C@@H](C)Oc1ccc(Oc2ccc(C(F)(F)F)cn2)cc1", "outcome": "inactive"},
      {"molecule": "CCCOC(=O)NCCCN(C)C", "outcome": "inactive"},
      {"molecule": "CCSC(=O)N(CC(C)C)CC(C)C", "outcome": "inactive"},
      {"molecule": "C#CCOC(=O)[C@@H](C)Oc1ccc(Oc2ncc(Cl)cc2F)cc1", "outcome": "inactive"}
    ]}
  ]
}
